In PubChem BioAssay (Tox21):
“And” between values parts separate entries of the source, which are not always exact repeats. Equal values may be shown once. Records with an inconclusive call do not appear. Entries that show only a call come without a potency. A structure can be active in one record and inactive in another. The source made the active and inactive calls. The call rests on the fitted dose curve; in most records, active means well fitted curve in the direction sought with a large enough effect in the repeat runs; inconclusive means weak or mixed curves; inactive means no such curve, though single readings can be large; an effect the other way counts as inactive or inconclusive.

Key:
[1] = qHTS assay for identifying genotoxic compounds that show differential cytotoxicity against isogenic chicken DT40 cell lines with known DNA damage response pathways - wild type cell line (AID 743012); conditions: DT40 wild type chicken cells viability, CellTiter-Glo, 40 h; series mostly up to 68.4 µM; further: nearly all actives have a fitted effect of over 60% in size
Outline: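 Viability by ATP luminescence (CellTiter-Glo, 30 min RT) after 40 h compound treatment at 37 C/5% CO2, using 300 parental DNA repair-proficient DT40 cells per well.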

[2] = qHTS assay for identifying genotoxic compounds that show differential cytotoxicity against isogenic chicken DT40 cell lines with known DNA damage response pathways - Rev3 mutant cell line (AID 743014); conditions: chicken DT40 Rev3-/- viability, CellTiter-Glo, 40 h; series mostly up to 68.4 µM; further: nearly all actives have a fitted effect of over 55% in size; further: potency means the concentration at half of the fitted maximal effect
[3] = qHTS assay for identifying genotoxic compounds that show differential cytotoxicity against isogenic chicken DT40 cell lines with known DNA damage response pathways - Rad54/Ku70 mutant cell line (AID 743015); conditions: DT40 Rad54/Ku70 mutant viability, CellTiter-Glo, 40 h; series mostly up to 66.8 µM; further: nearly all actives have a fitted effect of over 60% in size

Question: Which Potency [1] does the source give for `CC(C)C(=O)OCC(C)(C)C(OC(=O)C(C)C)C(C)C` (stereo not drawn) here?
Answer: The Potency was “inactive”.

Question: And the Potency [2]?
Answer: Its Potency is “inactive and 19.3 µM (active)”.

Question: And the Potency [3]?
Answer: Its Potency is “inactive”.
